Common to all, as to conditions: mRNA level, 48 h; actives raise or lower the signal
Read-out in assay [1]: Lipoprotein lipase (LPL), LPL (gene 4023)
In words: LTEA_HepaRG_LPL: Life Technologies and Expression Analysis (LTEA) Assay for Lipoprotein lipase (LPL) using HepaRG (AID 2283515). In short, it runs like this: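 LPL transcript levels quantified by TaqMan qRT-PCR against three housekeeping genes after 48 h chemical treatment of HepaRG cells. Eight-point half-log series from 100 uM in 0.5% DMSO, tested in duplicate; bidirectional fitting versus vehicle.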

Read-out in assay [2]: MicroRNA 122 (MIR122), gene 406906
The assay can be described thus: LTEA_HepaRG_MIR122: Life Technologies and Expression Analysis (LTEA) Assay for MicroRNA 122 (MIR122) using HepaRG (AID 2283516). Further: the transcript read is the microRNA miR-122. The essentials: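 Expression measured by microfluidic qRT-PCR with three housekeeping genes for normalisation, after 48 h treatment of HepaRG cultures. Eight concentrations (top 100 uM, half-log steps, 0.5% DMSO vehicle) in duplicate; gain or loss fitted relative to vehicle.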

Read-out in assay [3]: matrix metalloproteinase-10 (MMP10), MMP10 (gene 4319)
The assay can be described thus: LTEA_HepaRG_MMP10: Life Technologies and Expression Analysis (LTEA) Assay for matrix metalloproteinase-10 (MMP10) using HepaRG (AID 2283517). The essentials: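 Expression measured by TaqMan qRT-PCR with ACTB/GAPDH/POLR2A normalisation after 48 h chemical exposure of HepaRG cells. Eight half-log concentrations, top 100 uM, 0.5% DMSO vehicle, duplicates; gain or loss fitted against vehicle.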

Read-out in assay [4]: matrix metalloproteinase-3 (MMP3), MMP3 (gene 4314)
The assay can be described thus: LTEA_HepaRG_MMP3: Life Technologies and Expression Analysis (LTEA) Assay for matrix metalloproteinase-3 (MMP3) using HepaRG (AID 2283519). The essentials:
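Fluidigm-based TaqMan qRT-PCR, normalized to ACTB, GAPDH and POLR2A and fitted bidirectionally versus 0.5% DMSO, measured transcript levels. Treatment: duplicate 48 h exposures of HepaRG cells, ~100,000/well, to eight half-log concentrations topping at 100 uM.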

Read-out in assay [5]: Paternally Expressed 10 (PEG10), PEG10 (gene 23089)
In words: LTEA_HepaRG_PEG10: Life Technologies and Expression Analysis (LTEA) Assay for Paternally Expressed 10 (PEG10) using HepaRG (AID 2283520).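 On AC50: differentiated HepaRG human liver cells in serum-free induction medium with 0.5% DMSO; PEG10 transcript by qRT-PCR normalised to ACTB GAPDH and POLR2A.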 In short, it runs like this: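 PEG10 transcript measured by Fluidigm qRT-PCR, normalized to three housekeeping genes, in HepaRG cells treated 48 h (highest 100 uM, half-log steps, 0.5% DMSO vehicle). Cells plated 48 h before switching to serum-free induction medium.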

Read-out in assay [6]: Nuclear factor NF-kappa-B p105 subunit (Homo sapiens) (UniProt P19838)
The assay can be described thus: LTEA_HepaRG_NFKB1: Life Technologies and Expression Analysis (LTEA) Assay for Nuclear Factor Kappa B Subunit 1 (NFKB1) using HepaRG (AID 2283521).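 On outcome: differentiated human HepaRG liver cells in serum-free induction medium; TaqMan qRT-PCR transcript normalised to ACTB GAPDH and POLR2A housekeeping genes.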 In short, it runs like this: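 NFKB1 transcript was measured by TaqMan qRT-PCR on Fluidigm arrays, normalised to three housekeeping genes and fitted in both directions against 0.5% DMSO. HepaRG cells were dosed in duplicate for 48 h in serum-free induction medium, eight half-log steps from 100 uM.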

Read-out in assay [7]: Protein phosphatase 2A (PPP2R4), PTPA (gene 5524)
The assay can be described thus: LTEA_HepaRG_PPP2R4: Life Technologies and Expression Analysis (LTEA) Assay for Protein phosphatase 2A (PPP2R4) using HepaRG (AID 2283522). The essentials: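 Expression was quantified by Fluidigm qRT-PCR normalised to three housekeeping genes after 48 h treatment. Human HepaRG cells received an 8-point series from 100 µM downward by half-logs, in duplicate with 0.5% DMSO vehicle and 1 mM phenobarbital as induction control.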

Read-out in assay [8]: Phosphatase and tensin (PTEN), PTEN (gene 5728)
In words: LTEA_HepaRG_PTEN: Life Technologies and Expression Analysis (LTEA) Assay for Phosphatase and tensin (PTEN) using HepaRG (AID 2283523). The essentials: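 Read-out: TaqMan qRT-PCR of PTEN transcript, normalized to three housekeeping genes, fitted in both directions against 0.5% DMSO. Differentiated human HepaRG cultures received chemicals for 48 h, eight-point half-log series topping at 100 uM.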

Read-out in assay [9]: solute carrier (SLC22A1), SLC22A1 (gene 6580)
The assay can be described thus: LTEA_HepaRG_SLC22A1: Life Technologies and Expression Analysis (LTEA) Assay for solute carrier (SLC22A1) using HepaRG (AID 2283524).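 On AC50: differentiated human HepaRG liver cells in serum-free induction medium.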 In short, it runs like this: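 Transcript level of SLC22A1 quantified by qRT-PCR (normalized to three housekeeping genes) after 48 h chemical exposure of HepaRG cells, eight concentrations up to 100 µM, half-log steps, 0.5% DMSO vehicle. Gain or loss relative to DMSO fitted bidirectionally.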

Activity calls are given as the source filed them. How the source made its calls: active means hit-call score of the fitted dose curve at least 0.9, where 1 is the maximum; inactive means score below 0.9.

Sequence of Nuclear factor NF-kappa-B p105 subunit (Homo sapiens) (P19838 whole entry, looked up): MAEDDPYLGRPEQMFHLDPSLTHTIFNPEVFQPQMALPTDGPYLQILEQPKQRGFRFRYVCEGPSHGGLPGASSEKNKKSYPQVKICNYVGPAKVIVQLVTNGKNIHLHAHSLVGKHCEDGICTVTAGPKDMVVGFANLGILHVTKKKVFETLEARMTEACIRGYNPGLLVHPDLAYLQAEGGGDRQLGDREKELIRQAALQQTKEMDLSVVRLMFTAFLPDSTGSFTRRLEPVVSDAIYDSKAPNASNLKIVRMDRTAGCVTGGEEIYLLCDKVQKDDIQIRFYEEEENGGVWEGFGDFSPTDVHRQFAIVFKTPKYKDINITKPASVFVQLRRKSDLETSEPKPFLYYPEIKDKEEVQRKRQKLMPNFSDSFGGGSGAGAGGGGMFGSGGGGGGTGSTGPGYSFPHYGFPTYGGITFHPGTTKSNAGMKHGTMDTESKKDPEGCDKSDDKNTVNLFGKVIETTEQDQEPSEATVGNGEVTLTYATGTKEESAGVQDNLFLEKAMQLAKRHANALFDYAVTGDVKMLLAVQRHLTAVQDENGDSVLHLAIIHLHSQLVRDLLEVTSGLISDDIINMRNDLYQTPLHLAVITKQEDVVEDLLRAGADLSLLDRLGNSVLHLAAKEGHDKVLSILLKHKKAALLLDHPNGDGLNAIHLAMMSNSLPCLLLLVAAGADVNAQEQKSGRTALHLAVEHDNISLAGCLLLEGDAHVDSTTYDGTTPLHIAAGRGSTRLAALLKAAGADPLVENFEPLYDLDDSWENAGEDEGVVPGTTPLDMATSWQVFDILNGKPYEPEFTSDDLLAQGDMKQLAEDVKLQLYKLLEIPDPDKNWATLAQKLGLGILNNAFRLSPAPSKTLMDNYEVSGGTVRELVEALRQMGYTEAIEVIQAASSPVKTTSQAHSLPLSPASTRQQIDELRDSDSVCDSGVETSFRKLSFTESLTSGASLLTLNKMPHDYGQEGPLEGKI

`CCCCC(CC)COC(=O)CCCCC(=O)OCC(CC)CCCC` (stereo not drawn): the outcome in assay [1], in assay [2], in assay [3], in assay [4], in [5] and in [6] was inactive. Also, the call in [7], in assay [8] and in [9] was inactive.

Regarding `CN(C)C=O`, the result in assay [1], in [2], in assay [3], in assay [4], in assay [5] and in assay [6] was inactive. In addition, the result in assay [7], in [8] and in assay [9] was inactive.

For the molecule `COCC(C)O` (stereo not drawn), the result in assay [1], in assay [2], in assay [3], in assay [4], in [5] and in assay [6] was inactive. The result in [7], in assay [8] and in [9] was inactive.

For the molecule `CCCCCCC(=O)O`, the result in [1], in [2], in [3], in assay [4], in assay [5] and in [7] was inactive. Also, the call in assay [8] and in assay [9] was inactive.

As for `CCCCCCCC(=O)O`, the molecule was called inactive in [1], in [2], in assay [3], in [4], in assay [5] and in assay [7]. The outcome in assay [8] and in [9] was inactive.

Take `CN1CCC[C@H]1c1cccnc1`: the outcome in [1], in assay [2], in [3], in assay [4], in assay [5] and in assay [7] was inactive. In addition, the molecule was classed as inactive in [8] and in assay [9].

Take `CC(C)(C)c1cc(C(C)(C)C)c(O)c(C(C)(C)C)c1`: the outcome in assay [1], in [2], in assay [3], in assay [4], in [5] and in assay [7] was inactive. The molecule was called inactive in [8] and in assay [9].

Broadly, the AC50 is the concentration at which the activity in the assay is half-maximal. Take `Nc1cccc2c(N)cccc12`: the result in [1], in [2], in [3], in assay [4], in assay [6] and in [7] was inactive. Besides, the result in assay [8] was inactive. Also, the half-maximal activity concentration (AC50) in [5] is 9.92 µM (active); in assay [9], 50 µM (active).

For the molecule `CCC(=C(c1ccc(O)cc1)c1ccc(OCCN(C)C)cc1)c1ccccc1`, the molecule was called inactive in [1], in assay [4], in assay [5], in [6], in assay [7] and in assay [8]. Also, the AC50 in assay [2] was 88.8 µM (active); in [3] it was 72.4 µM (active); in [9], 93.4 µM (active).

As for `O=C(O)c1ccccc1C(c1ccc(O)cc1)c1ccc(O)cc1`, the result in assay [1], in assay [2], in [3], in [4], in [5] and in [6] was inactive. Also, the result in assay [7], in [8] and in assay [9] was inactive.

Regarding `c1ccc2c(c1)ccc1ccccc12`, the result in assay [1], in assay [2], in assay [3], in assay [4], in assay [5] and in [6] was inactive. Also, the result in [7], in assay [8] and in [9] was inactive.

In the case of `OCCC(F)(F)C(F)(F)C(F)(F)C(F)(F)C(F)(F)C(F)(F)F`, the call in assay [1], in assay [2], in assay [3], in [4], in [5] and in assay [7] was inactive. Besides, the call in [8] and in assay [9] was inactive.

Take `c1ccc2c(c1)Cc1ccccc1-2`: the outcome in [1], in assay [2], in assay [3], in assay [4], in assay [5] and in assay [6] was inactive. Moreover, the molecule was called inactive in assay [7], in assay [8] and in [9].

`C=C(C)C(=O)OCCC(F)(F)C(F)(F)C(F)(F)C(F)(F)C(F)(F)C(F)(F)F`: the call in assay [1], in assay [2], in assay [3], in [4], in assay [5] and in [6] was inactive. Also, the molecule was called inactive in [7], in assay [8] and in assay [9].

With `CCCCCCCCCCCCN1CCCC1=O`, the result in assay [1], in assay [2], in assay [3], in [4], in [5] and in assay [6] was inactive. Further, the molecule was called inactive in assay [7], in assay [8] and in [9].

With `COC(=O)CCCCC(=O)OC`, the molecule was called inactive in [1], in [2], in assay [3], in assay [4], in assay [5] and in assay [7]. The molecule was classed as inactive in assay [8] and in assay [9].

As to `CC[C@H](c1ccc(O)cc1)[C@@H](CC)c1ccc(O)cc1`, the figures for the AC50 in assay [1], in assay [7] and in assay [9] were 75.7 µM (active), 82.8 µM (active) and 71.4 µM (active), respectively. Further, the molecule was classed as inactive in assay [2], in assay [3], in assay [4], in [5], in [6] and in assay [8].

With `CCC(C)(C)C1CCC(O)CC1` (stereo not drawn), the result in assay [1], in assay [2], in assay [3], in assay [4], in assay [5] and in assay [6] was inactive. Moreover, the molecule was called inactive in [7], in assay [8] and in assay [9].

As for `CCCOc1sc(C(=O)N2CCC(c3cc(CN)ccc3F)CC2)c(C)c1Br`, the result in [1], in assay [2], in [3], in [4], in assay [5] and in assay [6] was inactive. Moreover, the result in assay [7], in assay [8] and in assay [9] was inactive.

In the case of `OCCC(F)(F)C(F)(F)C(F)(F)C(F)(F)C(F)(F)C(F)(F)C(F)(F)C(F)(F)F`, the outcome in [1], in assay [2], in assay [3], in assay [4], in assay [5] and in assay [6] was inactive. Moreover, the outcome in assay [7], in assay [8] and in [9] was inactive.

Consider `CCCOC(=O)c1ccc(O)cc1`, for which the molecule was called inactive in assay [1], in [2], in assay [3], in assay [4], in [7] and in assay [8]. Moreover, the molecule was called inactive in assay [9].

In the case of `CC(C)(C)c1ccc(O)c(C(C)(C)C)c1`, the molecule was called inactive in assay [1], in assay [2], in assay [3], in assay [4], in assay [5] and in [7]. In addition, the result in [8] and in assay [9] was inactive. In assay [6], the AC50 was 0.162 µM (active).

For `O=c1c(-c2ccc(O)cc2)coc2cc(O)ccc12`, the molecule was classed as inactive in [1], in assay [2], in [3], in [5], in assay [6] and in [7]. Also, the molecule was called inactive in [8] and in assay [9].

Source of the values: PubChem BioAssay (EPA / NIEHS).
